“And” between values parts separate entries of the source, which are not always exact repeats. Equal entries are not always repeated. Where a structure was tested more than once in an assay, its records may differ in their call. The source made the active and inactive calls. The calls were made as follows: active = hit-call score of the fitted dose curve at least 0.9, where 1 is the maximum; inactive = score below 0.9.

Read-out in test [1]: Thrombomodulin, THBD (gene 7056)
Briefly: BSK_CASM3C_Thrombomodulin: BioMAP Diversity Plus: CASM3C Assay for Thrombomodulin Biomarker Activity (AID 2283051).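 Also: thrombomodulin protein level measured by ELISA 24 h after dosing.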 The conditions noted are these: primary human coronary artery smooth muscle cells; actives raise or lower the signal.

Read-out in test [2]: Tissue Factor, F3 (gene 2152)
The experiment in a line: BSK_CASM3C_TissueFactor: BioMAP Diversity Plus: CASM3C Assay for Tissue Factor Biomarker Activity (AID 2283052).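 Also: cell surface tissue factor protein level read by ELISA.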 The conditions noted are these: primary human coronary artery smooth muscle cells; actives raise or lower the signal.

Read-out in test [3]: Interferon-gamma inducible Protein 10 (IP10), CXCL10 (gene 3627)
Briefly: BSK_hDFCGF_IP10: BioMAP Diversity Plus: hDFCGF Assay for Interferon-gamma inducible Protein 10 (IP10) Biomarker Activity (AID 2283053). Particulars: primary human foreskin fibroblasts; actives raise or lower the signal. A digest of the protocol: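 Chemical-treated human skin fibroblasts (primary) were sampled at 24 h for IP-10 by ELISA. Both increases and decreases relative to DMSO were scored.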

Read-out in test [4]: Urokinase-type plasminogen activator receptor (uPAR), PLAUR (gene 5329)
The experiment in a line: BSK_CASM3C_uPAR: BioMAP Diversity Plus: CASM3C Assay for Urokinase-type plasminogen activator receptor (uPAR) Biomarker Activity (AID 2283054).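 Also: cell-surface uPAR protein level quantified by ELISA.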 Particulars: primary human coronary artery smooth muscle cells; actives raise or lower the signal.

Read-out in test [5]: Vascular cell adhesion molecule 1 (VCAM1), VCAM1 (gene 7412)
The experiment in a line: BSK_CASM3C_VCAM1: BioMAP Diversity Plus: CASM3C Assay for Vascular cell adhesion molecule 1 (VCAM1) Biomarker Activity (AID 2283055).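 Also: VCAM-1 protein level quantified by ELISA on the cells.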 The conditions noted are these: primary human coronary artery smooth muscle cells; actives raise or lower the signal.

Read-out in test [6]: Collagen III, COL3A1 (gene 1281)
The experiment in a line: BSK_hDFCGF_CollagenIII: BioMAP Diversity Plus: hDFCGF Assay for Collagen III Biomarker Activity (AID 2283056). The conditions noted are these: primary human foreskin fibroblasts; actives raise or lower the signal. Summed up:
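Human foreskin primary fibroblasts were exposed to test chemicals for 24 h, after which collagen III was quantified by ELISA. Activity was fitted bidirectionally against DMSO as negative control and baseline.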

Read-out in test [7]: Interleukin-8 (IL8), CXCL8 (gene 3576)
The experiment in a line: BSK_hDFCGF_IL8: BioMAP Diversity Plus: hDFCGF Assay for Interleukin-8 (IL8) Biomarker Activity (AID 2283058). Particulars: primary human foreskin fibroblasts; actives raise or lower the signal. A digest of the protocol:
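hDFCGF human dermal fibroblasts; 24 h chemical exposure; IL-8 by ELISA; bidirectional curve fit vs DMSO baseline; gain or loss of signal scored.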

Test [8] in a line: BSK_hDFCGF_Proliferation: Cell Proliferation Assessment in the BioMAP Diversity Plus: hDFCGF Assay (AID 2283059).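 Also: curves fitted for both rise and fall of signal versus DMSO baseline.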 The conditions noted are these: primary human foreskin fibroblasts. Summed up: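 This proliferation readout used SRB total-protein staining of human foreskin fibroblasts […], normalized to DMSO with bidirectional curve fitting.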
Read-out in test [9]: Macrophage colony-stimulating factor (MCSF), CSF1 (gene 1435)
The experiment in a line: BSK_hDFCGF_MCSF: BioMAP Diversity Plus: hDFCGF Assay for Macrophage colony-stimulating factor (MCSF) Biomarker Activity (AID 2283060). Particulars: primary human foreskin fibroblasts; actives raise or lower the signal. A digest of the protocol:
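Human foreskin primary fibroblasts were treated with test chemical for 24 h, and M-CSF was then measured by ELISA. Data were fitted bidirectionally against DMSO as the negative control and activity baseline.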

Test [10] in a line: BSK_hDFCGF_SRB: Viability Assessment in the BioMAP Diversity Plus: hDFCGF Assay (AID 2283061).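 Also: cells exposed to compound for 24 h before the read.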 The conditions noted are these: primary human foreskin fibroblasts. Summed up:
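Human foreskin primary fibroblasts were treated with compound and assessed 24 h after dosing. Total protein was measured by sulforhodamine B staining (0.1% SRB after 10% TCA fixation, 560 nm read) as a cytotoxicity marker, with bidirectional fitting against DMSO baseline.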

Read-out in test [11]: TIMP metallopeptidase inhibitor 1 (TIMP1), TIMP1 (gene 7076)
The experiment in a line: BSK_hDFCGF_TIMP1: BioMAP Diversity Plus: hDFCGF Assay for TIMP metallopeptidase inhibitor 1 (TIMP1) Biomarker Activity (AID 2283062). Particulars: primary human foreskin fibroblasts; actives raise or lower the signal. A digest of the protocol: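 Primary human foreskin fibroblasts in the hDFCGF system were dosed with compound for 24 h, then TIMP-1 was measured by ELISA. Activity was fitted bidirectionally relative to DMSO control; parallel SRB staining assessed cytotoxicity.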

Read-out in test [12]: Monokine induced gamma interferon (MIG), CXCL9 (gene 4283)
The experiment in a line: BSK_hDFCGF_MIG: BioMAP Diversity Plus: hDFCGF Assay for Monokine induced gamma interferon (MIG) Biomarker Activity (AID 2283063). The conditions noted are these: primary human foreskin fibroblasts; actives raise or lower the signal. Summed up:
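ELISA read-out of MIG from primary human dermal fibroblasts 24 h post-dosing. Gain or loss of signal fitted bidirectionally, DMSO as baseline.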

Read-out in test [13]: Matrix Metallopeptidase 1 (MMP1), MMP1 (gene 4312)
Briefly: BSK_hDFCGF_MMP1: BioMAP Diversity Plus: hDFCGF Assay for Matrix Metallopeptidase 1 (MMP1) Biomarker Activity (AID 2283064). The conditions noted are these: primary human foreskin fibroblasts; actives raise or lower the signal. A digest of the protocol:
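Human foreskin fibroblasts exposed to chemical for 24 h; MMP1 detected by ELISA, with DMSO as baseline for bidirectional fitting.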

Read-out in test [14]: Vascular cell adhesion molecule 1 (VCAM1), VCAM1 (gene 7412)
Briefly: BSK_hDFCGF_VCAM1: BioMAP Diversity Plus: hDFCGF Assay for Vascular cell adhesion molecule 1 (VCAM1) Biomarker Activity (AID 2283065).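 As to AC50: VCAM-1 protein level quantified by ELISA after 24 h chemical exposure.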 Particulars: primary human foreskin fibroblasts; actives raise or lower the signal. Summed up: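 Primary human foreskin fibroblasts (hDFCGF system) were dosed with chemical and VCAM-1 was measured by ELISA 24 h later. Bidirectional curve fitting used DMSO as negative control and activity baseline.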

Read-out in test [15]: Plasminogen activator inhibitor-1 (PAI1), SERPINE1 (gene 5054)
Briefly: BSK_hDFCGF_PAI1: BioMAP Diversity Plus: hDFCGF Assay for Plasminogen activator inhibitor-1 (PAI1) Biomarker Activity (AID 2283066). Particulars: primary human foreskin fibroblasts; actives raise or lower the signal. A digest of the protocol: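 Human skin fibroblast cultures receive chemical for 24 h before PAI-1 is measured by ELISA; signal changes are fitted bidirectionally against DMSO-treated wells.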

Read-out in test [16]: Intercellular Adhesion Molecule 1 (ICAM1), ICAM1 (gene 3383)
The experiment in a line: BSK_KF3CT_ICAM1: BioMAP Diversity Plus: KF3CT Assay for Intercellular Adhesion Molecule 1 (ICAM1) Biomarker Activity (AID 2283067). The conditions noted are these: primary human keratinocytes with fibroblasts; actives raise or lower the signal. Summed up:
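Human keratinocyte plus foreskin fibroblast primary co-culture was exposed to chemical for 24 h. ICAM-1 was then quantified by ELISA, and the data were fit bidirectionally against DMSO as the negative control and baseline.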

Read-out in test [17]: Interferon-gamma inducible Protein 10 (IP10), CXCL10 (gene 3627)
The experiment in a line: BSK_KF3CT_IP10: BioMAP Diversity Plus: KF3CT Assay for Interferon-gamma inducible Protein 10 (IP10) Biomarker Activity (AID 2283068). The conditions noted are these: primary human keratinocytes with fibroblasts; actives raise or lower the signal. Summed up:
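Signal is secreted/surface IP-10 by ELISA in a human primary skin co-culture of keratinocytes and foreskin fibroblasts, taken 24 h post-dosing; DMSO served as negative control.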

Test [18] is described as follows: BSK_KF3CT_SRB: Viability Assessment in the BioMAP Diversity Plus: KF3CT Assay (AID 2283069).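 Also: fitted for both signal gain and loss against DMSO baseline.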 Particulars: primary human keratinocytes with fibroblasts. Summed up:
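Overt cytotoxicity is assessed as total protein by sulforhodamine B staining in parallel human skin co-cultures at 24 h after dosing. DMSO serves as negative control and baseline.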

Read-out in test [19]: Interleukin-1 alpha (IL1a), IL1A (gene 3552)
Briefly: BSK_KF3CT_IL1a: BioMAP Diversity Plus: KF3CT Assay for Interleukin-1 alpha (IL1a) Biomarker Activity (AID 2283070). Particulars: primary human keratinocytes with fibroblasts; actives raise or lower the signal. A digest of the protocol: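 Readout is IL-1a level by ELISA, compared bidirectionally with DMSO as baseline. Cells: human keratinocytes co-cultured with foreskin fibroblasts, harvested 24 h post-dose.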

Read-out in test [20]: Epidermal growth factor receptor (EGFR), EGFR (gene 1956)
Briefly: BSK_hDFCGF_EGFR: BioMAP Diversity Plus: hDFCGF Assay for Epidermal growth factor receptor (EGFR) Biomarker Activity (AID 2283057). The conditions noted are these: primary human foreskin fibroblasts; actives raise or lower the signal. Summed up:
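Cell-based multiplexed assay in primary human foreskin fibroblasts. EGFR is read by ELISA 24 h after treatment and compared with DMSO controls.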

With `O=S(=O)(O)C(F)(F)C(F)(F)C(F)(F)C(F)(F)C(F)(F)C(F)(F)C(F)(F)C(F)(F)C(F)(F)C(F)(F)F`, the AC50 in [1] was 13.3 µM (active); in [5], 3.55 µM (active) and 2.65 µM (active); in test [8], 1.46 µM (active) and 1.89 µM (active); in test [10], 8.49 µM (active) and 8.79 µM (active); in test [11], 11.5 µM (active); in test [14] it was 201 nM (active). In addition, the half-maximal activity concentration (AC50) in [16] was 6.49 µM (active) and 3.75 µM (active). The result in test [1], in test [2], in test [3], in [4], in test [6] and in [7] was inactive. Also, the outcome in test [9], in test [11], in test [12], in test [13], in [14] and in test [15] was inactive. For the same compound, the outcome in test [17], in test [18] and in [19] was inactive.
In the case of `O=C1OC2(c3ccccc31)c1cc(I)c(O)c(I)c1Oc1c2cc(I)c(O)c1I`, the AC50 was 2.38 µM (active) in [1]; 16 µM (active) in [3]; 3.75 µM (active) in test [6]; 1.88 µM (active) in test [20]; 15.2 µM (active) in test [8]; 4.57 µM (active) in test [9]. In addition, the AC50 in test [11] was 6.04 µM (active); in test [12], 18.6 µM (active); in test [13] it was 7.71 µM (active); in test [14], 12000 nM (active); in test [15], 5.52 µM (active); in [16], 17.4 µM (active). The half-maximal activity concentration (AC50) in [17] was 18.4 µM (active); in test [19] it was 4.82 µM (active). For the same compound, the outcome in [2], in test [4], in [5], in [7], in [10] and in test [18] was inactive.
In the case of `CCCCCCCCCCCC`, the result in test [1], in [2], in [4], in test [5], in test [20] and in test [18] was inactive. Also, the AC50 is 8.64 µM (active) and 6.71 µM (active) in test [3]; 9.2 µM (active) and 5.67 µM (active) in test [6]; 12.9 µM (active) and 14.6 µM (active) in test [7]; 11.6 µM (active) and 11.5 µM (active) in [8]; 9.32 µM (active) and 10.2 µM (active) in [9]; 8.02 µM (active) and 11.1 µM (active) in [10]. Besides, the concentration at half-maximal activity (AC50) in test [11] is 7.88 µM (active) and 9.41 µM (active); in [12], 11.6 µM (active) and 10.2 µM (active); in test [13], 5.36 µM (active) and 7.16 µM (active); in test [14] it was 8.36 µM (active) and 7.77 µM (active); in [15], 11.2 µM (active) and 10.6 µM (active); in test [16], 15.2 µM (active) and 15.8 µM (active). Moreover, the AC50 is 11.1 µM (active) and 10.1 µM (active) in test [17]; 11.4 µM (active) and 12.2 µM (active) in test [19].
On to `C=CC(=O)OCCC(F)(F)C(F)(F)C(F)(F)C(F)(F)C(F)(F)C(F)(F)C(F)(F)C(F)(F)F`, for which the result in test [1], in test [2], in test [3], in test [4], in [5] and in test [6] was inactive. Also, the outcome in [7], in test [8], in test [9], in [10], in test [11] and in test [12] was inactive. The result in [13], in test [14], in test [15], in [16], in [17] and in [18] was inactive. In test [19], the outcome was inactive. Moreover, in test [8], the AC50 was 30 µM (active).
On to `O=C(O)C(F)(F)OC(F)(F)C(F)(F)OC(F)(F)C(F)(F)OC(F)(F)C(F)(F)C(F)(F)C(F)(F)F`, for which the outcome in [1], in [2], in test [4] and in test [18] was inactive. For the same compound, the AC50 was 10.1 µM (active) and 9.36 µM (active) in test [3]; 24.8 µM (active) and 30 µM (active) in test [5]; 10.9 µM (active) and 9.27 µM (active) in [6]; 21.9 µM (active) and 21.2 µM (active) in test [7]; 7.93 µM (active) and 8.07 µM (active) in test [8]; 11.6 µM (active) and 10.5 µM (active) in test [9]. Moreover, the concentration at half-maximal activity (AC50) was 8.7 µM (active) and 8.8 µM (active) in test [10]; 10.6 µM (active) and 8.08 µM (active) in test [11]; 12.1 µM (active) and 10.3 µM (active) in [12]; 7.6 µM (active) and 8.44 µM (active) in test [13]; 7.84 µM (active) and 6.66 µM (active) in [14]; 11.4 µM (active) in test [15]. The AC50 is 20.7 µM (active) and 21.8 µM (active) in test [16]; 7.51 µM (active) and 7.14 µM (active) in test [17]; 8.04 µM (active) in [18]; 14.2 µM (active) and 11.1 µM (active) in [19].

(Values after PubChem BioAssay (EPA / NIEHS).)
